Screening results as filed in PubChem.
Compounds with a hit are over-represented: about 5.7% of the library has one in this group of screens.
TGFb inhibitor = inhibitors of TGF-b signaling | HepG2 CAGA-GFP TGF-b/SMAD3 reporter, GFP fluorescence, 18 h; TGF-beta stimulated, 500 pg/mL final | Potency, µM (series often up to 46.1 µM), inactives show at the top dose activity, negative = inhibition, hits mostly inhibitors | hit rate 1.2% among 410,000 | AID 588855; further: potency means the concentration at half of the fitted maximal effect; on the % scale 0 is the no-effect control and ±100 the full control effect; nearly all actives have a fitted effect of over 65% in size
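TGF-beta reporter screen: HEPG2 CAGA-GFP, 1% FBS, 500 pg/mL TGF-beta final, 18 h; per-cell GFP summed per well; curves fitted and categorized by class.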
ATXN2 expr inh = ATXN2 expression inhibition; HEK-293 ATXN2-luciferase reporter, luminescence, 24 h; Potency, µM (doses to about 57 µM), inactives show at the top dose activity change, negative = inhibition, hits mostly inhibitors; hit rate 0.72% among 360,000; further: potency means the concentration at half of the fitted maximal effect; on the % scale 0 is the no-effect control and ±100 the full control effect; nearly all actives have a fitted effect of over 55% in size
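qHTS (up to 57 uM final) was run with 24 h compound exposure of reporter cells at 37 °C. Each well was multiplexed: SteadyGlo luminescence measured ATXN2-luciferase expression after a fluorogenic Gly-Phe-AFC viability readout (25 uM final).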
IL-1B inflam inh = blocks inflammasome-driven IL-1 beta release. hit rate 4.7% among 360,000. THP-1 LPS/ATP IL-1B secretion, AlphaLISA, 16 h; active compounds read low. activity change, % at 57.5 µM. AID 743279; in the data active means activity change below about -50%; inconclusive means mostly about -30% to -49%; further: on the % scale 0 is the no-effect control and ±100 the full control effect
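Secreted IL-1B measured by AlphaLISA bead assay after 16 h compound exposure of THP-1 cells; compounds (final up to 57.5 uM) added 1 h before LPS (250 ng/mL) and ATP (1.25 mM) stimulation; lower signal means less secretion.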
S2 tox = cell viability loss in ATXN counter-screen; S2 cells (HEK-293 line with an ATXN2-luciferase reporter) viability, CellTiter-Fluor protease fluorescence, 24 h; Potency, µM (top dose mostly 56.7 µM), hits mostly cytotoxic; hit rate 0.49% among 400,000; further: potency means the concentration at half of the fitted maximal effect; nearly all actives have a fitted effect of over 40% in size
HepG2 viability = HepG2 cytotoxicity, counter-screen for TGF-b inhibitors | HepG2 CAGA-GFP viability, ATP luminescence, 18 h | Potency, µM (highest dose often 46.1 µM), inactives show top-dose activity change, negative = cytotoxicity, usual class: cytotoxic | hit rate 0.76% among 410,000 | AID 588856; further: potency means the concentration at half of the fitted maximal effect
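HepG2 CAGA-GFP cells (1000/well, DMEM with 1% FBS) received compound, then TGF-beta at 500 pg/mL final, and were incubated 18 hours at 37 degrees C. Viability was read by CellTiter-Glo luminescence. Media-only wells were set as complete cell-killing and DMSO as no toxicity.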
* = called active by the depositor; i = inactive; u = inconclusive; x = no result shown. Unless noted, the call rests on the fitted dose curve; in most records, active means well fitted curve in the direction sought with a large enough effect; inconclusive means small, poorly fitted or top-dose-only effect, or another doubt; inactive means no such curve, though single readings can be large; an effect the other way counts as inactive or inconclusive.

SMILES | TGFb inhibitor | ATXN2 expr inh | IL-1B inflam inh | S2 tox | HepG2 viability
CCn1c2ccccc2c2cc(CN3CCN(Cc4ccc(OC)c(OC)c4)CC3)ccc21 | u | x | x | x | -63.1%
CN(C)CCCN(C(=O)/C=C/c1cccs1)c1nc2ccc(F)cc2s1 | 17.0% | u | -104.2* | x | 15.8µM*
CC(=O)c1cccc(NC(=O)C2CCN(c3ncnc4c3nc3n4CCCCC3)CC2)c1 | 17.8µM* | x | x | x | -25.1%
Cc1nc(-n2nc(C)c(CCC(C)C)c2C)sc1C(=O)Nc1ccc(Cl)cc1 | -1.1% | 21.0% | x | i | 1.5%
CCCCN(CC)C(=O)c1nn(C)c2c1CSc1ccccc1-2 | -14.1% | x | x | x | -21.6%
CC(=O)Oc1ccc(-c2nc(-c3ccccc3)no2)cc1 | -4.6% | x | x | x | -43.0%
Nc1nc(-c2ccccc2)cc(-c2ccccc2O)n1 | u | 8.0% | -60.7* | i | -47.4%
O=[N+]([O-])c1cc(Cl)cc(/C=N\Nc2ccccn2)c1O | u | 7.08µM* | 125.9 | u | -44.0%
O=S(=O)(/N=C(/Sc1ccccc1)c1ccccc1)c1ccccc1 | -1.7% | -22.6% | -104.2* | i | -21.8%
Cc1ccc(NC(=O)CSc2nc3ccc(NC(=O)c4cccc(Cl)c4)cc3s2)c(C)c1 | 18.2% | 0.3% | x | i | -0.1%
C[N+]1(CC(=O)c2ccc(Br)cc2)CCOCC1 | -14.9% | x | x | x | -2.2%
Cc1ccc(S(=O)(=O)C(CNC(=O)C(=O)NCCc2ccc(Cl)cc2)c2cccs2)cc1 (stereo unspecified) | -26.4% | 5.3% | x | i | -17.0%
O=S(=O)(c1ccccc1)N1CCN(C(=S)Nc2ccc(Br)cc2)CC1 | 0.0% | -20.7% | -50.4* | i | 3.6%
CC(C)(C)NC(=O)[C@H]1CC[C@H]2[C@@H]3CC=C4C=C(C(=O)O)CC[C@]4(C)[C@H]3CC[C@]12C | x | x | x | i | x
CCc1ccc(NC(=O)CSc2nc3ccccc3c(=O)n2CCCC(=O)NCCCN2CCOCC2)cc1 | -29.6% | -37.3% | -102.9* | i | -28.0%
CC1=C(C(=O)N(C(C)C)C(C)C)CC(CC(=O)NCCCCc2ccccc2)C(=O)N1Cc1ccc(C(C)(C)C)cc1 (stereo unspecified) | 11.2µM* | u | 0.0 | u | 17.8µM*
Cc1c(Cl)cccc1NC(=O)CSc1nc(=O)[nH]c2c1CCCC2 | u | x | x | x | -10.6%
O=C1OCC(c2ccc(Cl)s2)=C1c1ccccc1[N+](=O)[O-] | -0.6% | -22.9% | -65.3* | i | -9.2%
Cc1cc(C)c(OCCCNCc2ccccc2)c(Br)c1 | u | x | -71.9* | u | -119.7%
CCOC(=O)c1ccc(O)c(O)c1 | x | 5.7% | x | i | x
O=C1C2C(c3ccccc3)CC=CC2[C@H](c2ccc3ccccc3c2)N1Cc1ccccc1 (stereo partly specified) | 0.8% | 0.0% | -19.6 | u | -8.2%
Cn1c(N/N=C/c2cc3ccccc3nc2Cl)nc2ccccc21 | 147.4% | 4.7% | 11.4 | i | 5.62µM*
O=C(Nc1cccc(C(F)(F)F)c1)C1Cc2c(-c3cccc(F)c3)ccnc2O1 (stereo unspecified) | u | u | 0.0 | u | -18.5%
CC(C)C[C@@H](CN1CCC[C@@H]1CN1C(=O)C(=O)NC[C@@H]1Cc1ccccc1)N1C[C@H](Cc2ccccc2)N(CC2CCCCCC2)C(=O)C1=O | u | 8.1% | -24.3 | u | 2.3%
COc1ccccc1-c1nnc(SCC(=O)Nc2nc(-c3ccccc3)cs2)n1C | -8.3% | -21.6% | -21.2 | i | -26.0%
CC(C)(C)N(Cc1ccccc1)C(=O)COC(=O)C1CC1 | 3.7% | -7.5% | -12.8 | i | -10.8%
CCN1CCN(Cc2ccc(NC(=O)c3ccc(C)c(NC(=O)c4cccc5[nH]ccc45)c3)cc2C(F)(F)F)CC1 | u | u | -98.1* | x | -156.4%
O=C(Nc1cc(-c2ccccc2)[nH]n1)c1ccccc1F | -5.9% | 55.2% | -57.3* | i | -72.0%
